# From paper PMC7862700, “An all-to-all approach to the identification of sequence-specific readers for epigenetic DNA modifications on cytosine”
# Columns and labels:
# Experiment in all cases: DAPPL (digital affinity profiling via proximity ligation, sequencing); 10 mM Tris-HCl pH 7.5, 50 mM NaCl, 1 mM DTT, 4% glycerol, room temperature, 30 min; GST-TFs on glutathione beads, 16-mer random dsDNA library, 0.1% formaldehyde crosslink after washing; high values mean tight binding
# [1] = target: T1, FLI1 (Homo sapiens, UniProt Q01543 1-452); conditions: protein: recombinant; tags: N-terminal GST; dsDNA, one strand shown
# T1 sequence: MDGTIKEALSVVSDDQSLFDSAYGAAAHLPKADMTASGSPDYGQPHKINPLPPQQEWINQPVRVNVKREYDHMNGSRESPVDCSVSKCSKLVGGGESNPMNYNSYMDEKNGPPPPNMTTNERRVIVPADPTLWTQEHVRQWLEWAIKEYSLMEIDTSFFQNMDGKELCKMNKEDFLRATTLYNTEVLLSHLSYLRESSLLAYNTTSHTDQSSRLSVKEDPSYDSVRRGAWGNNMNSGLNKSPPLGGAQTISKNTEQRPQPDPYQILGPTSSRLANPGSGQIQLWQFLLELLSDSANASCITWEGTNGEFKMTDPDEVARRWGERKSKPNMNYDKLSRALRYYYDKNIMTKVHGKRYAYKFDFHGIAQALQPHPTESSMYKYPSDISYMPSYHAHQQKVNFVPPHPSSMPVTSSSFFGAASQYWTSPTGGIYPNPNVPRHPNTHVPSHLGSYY
# Summary of the method: (§1)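 Binding signal is defined as a hexamer's read frequency for one factor over its frequency for the tag-only sample. To obtain reads, GST-fused human transcription factors were expressed in yeast, captured on glutathione beads, barcoded with DNA and pooled with that sample. Pools met 200 nmole of a 16-mer random double-stranded DNA library in Tris/NaCl/DTT/glycerol buffer for 30 min at room temperature before washing, 0.1% formaldehyde crosslinking, proximity ligation (BsaI/T4 ligase, 1 h, 37 °C), PCR and Illumina NextSeq500 sequencing.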
# [2] = target: T2, ELK1 (Homo sapiens, UniProt P19419 1-428); conditions: protein: recombinant; tags: N-terminal GST; dsDNA, one strand shown
# T2 sequence: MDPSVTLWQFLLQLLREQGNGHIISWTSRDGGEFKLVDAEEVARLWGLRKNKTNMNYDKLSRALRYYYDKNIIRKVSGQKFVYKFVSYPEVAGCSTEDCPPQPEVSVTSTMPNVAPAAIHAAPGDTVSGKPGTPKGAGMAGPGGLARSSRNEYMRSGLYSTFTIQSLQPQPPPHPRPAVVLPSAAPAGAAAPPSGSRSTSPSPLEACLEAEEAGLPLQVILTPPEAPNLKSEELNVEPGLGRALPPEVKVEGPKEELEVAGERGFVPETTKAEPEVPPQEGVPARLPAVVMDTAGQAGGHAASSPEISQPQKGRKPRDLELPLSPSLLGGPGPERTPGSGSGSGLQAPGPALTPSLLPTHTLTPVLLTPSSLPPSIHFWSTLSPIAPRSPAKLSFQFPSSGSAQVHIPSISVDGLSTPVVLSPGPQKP
# Summary of the method: as §1
# [3] = target: T3, GABPA (Homo sapiens, UniProt Q06546 1-454); conditions: protein: recombinant; tags: N-terminal GST; dsDNA, one strand shown
# T3 sequence: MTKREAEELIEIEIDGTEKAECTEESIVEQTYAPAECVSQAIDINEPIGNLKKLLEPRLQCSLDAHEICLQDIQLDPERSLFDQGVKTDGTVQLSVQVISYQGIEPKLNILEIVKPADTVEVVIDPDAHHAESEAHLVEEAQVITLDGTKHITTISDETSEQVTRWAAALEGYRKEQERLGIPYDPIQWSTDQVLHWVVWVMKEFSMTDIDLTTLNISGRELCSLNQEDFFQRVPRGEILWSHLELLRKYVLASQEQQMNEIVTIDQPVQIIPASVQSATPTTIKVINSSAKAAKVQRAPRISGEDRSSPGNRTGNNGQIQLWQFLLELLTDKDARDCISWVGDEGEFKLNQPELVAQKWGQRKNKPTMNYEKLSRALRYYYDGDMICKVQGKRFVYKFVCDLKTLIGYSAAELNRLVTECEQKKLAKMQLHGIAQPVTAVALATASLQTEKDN
# Summary of the method: as §1
# [4] = target: T4, ERG (Homo sapiens, UniProt P11308 1-479); conditions: protein: recombinant; tags: N-terminal GST; dsDNA, one strand shown
# T4 sequence: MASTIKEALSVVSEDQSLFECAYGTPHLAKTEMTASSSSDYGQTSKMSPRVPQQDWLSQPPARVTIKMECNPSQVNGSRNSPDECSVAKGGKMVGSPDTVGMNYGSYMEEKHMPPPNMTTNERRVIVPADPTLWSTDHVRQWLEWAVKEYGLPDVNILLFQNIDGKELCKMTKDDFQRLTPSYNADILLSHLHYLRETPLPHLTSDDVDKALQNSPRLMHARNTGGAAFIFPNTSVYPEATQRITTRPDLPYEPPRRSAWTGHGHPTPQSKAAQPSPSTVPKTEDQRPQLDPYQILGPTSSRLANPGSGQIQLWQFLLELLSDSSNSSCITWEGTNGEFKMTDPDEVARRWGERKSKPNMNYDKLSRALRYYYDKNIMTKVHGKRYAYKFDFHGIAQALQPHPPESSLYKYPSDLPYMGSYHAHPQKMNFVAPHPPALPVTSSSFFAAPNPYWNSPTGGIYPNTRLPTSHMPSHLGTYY
# Summary of the method: as §1
# [5] = target: ELF1 (Homo sapiens, UniProt P32519 1-619); conditions: protein: recombinant; tags: N-terminal GST; dsDNA, one strand shown
# Sequence of ELF1 (P32519 whole entry): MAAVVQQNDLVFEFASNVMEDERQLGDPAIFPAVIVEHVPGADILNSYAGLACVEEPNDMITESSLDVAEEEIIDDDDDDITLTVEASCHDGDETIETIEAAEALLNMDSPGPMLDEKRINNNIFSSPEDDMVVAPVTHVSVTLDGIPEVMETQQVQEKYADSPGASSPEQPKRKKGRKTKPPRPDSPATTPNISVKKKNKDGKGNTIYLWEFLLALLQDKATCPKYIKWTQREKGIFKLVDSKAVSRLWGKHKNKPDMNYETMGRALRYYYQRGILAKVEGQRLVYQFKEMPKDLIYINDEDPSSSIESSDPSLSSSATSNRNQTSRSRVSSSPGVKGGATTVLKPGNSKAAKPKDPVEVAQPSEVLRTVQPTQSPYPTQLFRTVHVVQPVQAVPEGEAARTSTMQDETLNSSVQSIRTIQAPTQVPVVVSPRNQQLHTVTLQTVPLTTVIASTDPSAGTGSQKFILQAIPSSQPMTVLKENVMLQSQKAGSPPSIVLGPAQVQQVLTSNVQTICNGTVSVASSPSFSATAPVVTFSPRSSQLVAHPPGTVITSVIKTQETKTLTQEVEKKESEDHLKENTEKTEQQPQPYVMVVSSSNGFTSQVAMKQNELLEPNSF
# Summary of the method: as §1
# [6] = target: T5, EHF (Homo sapiens, UniProt Q9NZC4 1-300); conditions: protein: recombinant; tags: N-terminal GST; dsDNA, one strand shown
# T5 sequence: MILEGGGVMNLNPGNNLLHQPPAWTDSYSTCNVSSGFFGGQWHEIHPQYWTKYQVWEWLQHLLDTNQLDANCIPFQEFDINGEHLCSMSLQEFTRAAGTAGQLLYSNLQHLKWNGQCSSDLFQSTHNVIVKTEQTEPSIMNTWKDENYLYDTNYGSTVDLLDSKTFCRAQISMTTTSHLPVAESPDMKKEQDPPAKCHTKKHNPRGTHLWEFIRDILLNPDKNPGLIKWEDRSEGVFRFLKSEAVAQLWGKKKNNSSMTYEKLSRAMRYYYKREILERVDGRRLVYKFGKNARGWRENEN
# Summary of the method: as §1
# [7] = target: SPI1 (Homo sapiens, UniProt P17947 1-270); conditions: protein: recombinant; tags: N-terminal GST; dsDNA, one strand shown
# Summary of the method: as §1
# [8] = target: SPIB (Homo sapiens, UniProt Q01892 1-262); conditions: protein: recombinant; tags: N-terminal GST; dsDNA, one strand shown
# Sequence of SPIB (Q01892 whole entry): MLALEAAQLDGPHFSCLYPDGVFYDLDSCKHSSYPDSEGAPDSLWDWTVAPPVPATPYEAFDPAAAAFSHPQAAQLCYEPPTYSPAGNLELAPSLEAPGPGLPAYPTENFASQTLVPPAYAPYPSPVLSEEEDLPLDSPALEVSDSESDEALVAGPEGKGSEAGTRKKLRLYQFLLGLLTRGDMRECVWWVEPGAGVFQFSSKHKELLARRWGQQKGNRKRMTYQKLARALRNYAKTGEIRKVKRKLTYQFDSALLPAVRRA
# Summary of the method: as §1
# [9] = target: T6, ELK3 (Homo sapiens, UniProt P41970 1-407); conditions: protein: recombinant; tags: N-terminal GST; dsDNA, one strand shown
# T6 sequence: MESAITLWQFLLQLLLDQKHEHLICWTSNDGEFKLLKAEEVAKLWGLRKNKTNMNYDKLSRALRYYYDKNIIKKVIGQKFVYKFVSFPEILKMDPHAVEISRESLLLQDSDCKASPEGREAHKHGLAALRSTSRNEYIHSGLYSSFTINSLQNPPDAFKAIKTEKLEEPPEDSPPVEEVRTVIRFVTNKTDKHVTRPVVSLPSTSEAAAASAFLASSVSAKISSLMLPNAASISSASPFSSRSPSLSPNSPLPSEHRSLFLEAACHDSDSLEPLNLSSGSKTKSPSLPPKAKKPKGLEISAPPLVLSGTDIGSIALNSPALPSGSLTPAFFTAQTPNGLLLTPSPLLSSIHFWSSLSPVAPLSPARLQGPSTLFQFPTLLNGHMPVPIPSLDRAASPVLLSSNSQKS
# Summary of the method: as §1
# [10] = target: T7, FEV (Homo sapiens, UniProt Q99581 1-238); conditions: protein: recombinant; tags: N-terminal GST; dsDNA, one strand shown
# T7 sequence: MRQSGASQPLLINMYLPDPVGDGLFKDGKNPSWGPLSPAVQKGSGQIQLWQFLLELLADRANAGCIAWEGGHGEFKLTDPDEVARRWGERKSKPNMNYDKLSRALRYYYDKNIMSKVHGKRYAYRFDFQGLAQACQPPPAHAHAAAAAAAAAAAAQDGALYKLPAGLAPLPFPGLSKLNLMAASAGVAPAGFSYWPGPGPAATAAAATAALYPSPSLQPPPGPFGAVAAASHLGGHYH
# Summary of the method: as §1
# [11] = target: ETV5 (Homo sapiens, UniProt P41161 1-510); conditions: protein: recombinant; tags: N-terminal GST; dsDNA, one strand shown
# Sequence of ETV5 (P41161 whole entry): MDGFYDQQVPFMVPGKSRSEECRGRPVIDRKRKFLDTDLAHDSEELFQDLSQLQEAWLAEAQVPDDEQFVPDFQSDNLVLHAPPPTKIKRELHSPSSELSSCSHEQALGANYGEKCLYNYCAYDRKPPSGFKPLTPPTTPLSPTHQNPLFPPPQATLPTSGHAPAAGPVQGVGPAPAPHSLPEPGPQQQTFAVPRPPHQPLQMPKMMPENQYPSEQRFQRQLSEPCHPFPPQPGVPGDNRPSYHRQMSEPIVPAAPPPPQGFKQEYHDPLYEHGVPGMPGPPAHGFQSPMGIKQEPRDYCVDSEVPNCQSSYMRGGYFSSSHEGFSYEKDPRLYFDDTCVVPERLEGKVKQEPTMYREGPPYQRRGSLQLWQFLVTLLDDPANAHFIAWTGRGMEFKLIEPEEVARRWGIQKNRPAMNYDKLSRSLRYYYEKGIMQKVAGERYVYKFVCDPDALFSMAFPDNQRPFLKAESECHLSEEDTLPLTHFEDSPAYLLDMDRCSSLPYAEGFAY
# Summary of the method: as §1
# [12] = target: HSF1 (Homo sapiens, UniProt Q00613 1-529); conditions: protein: recombinant; tags: N-terminal GST; chain copies: 3; dsDNA, one strand shown
# Sequence of HSF1 (Q00613 whole entry): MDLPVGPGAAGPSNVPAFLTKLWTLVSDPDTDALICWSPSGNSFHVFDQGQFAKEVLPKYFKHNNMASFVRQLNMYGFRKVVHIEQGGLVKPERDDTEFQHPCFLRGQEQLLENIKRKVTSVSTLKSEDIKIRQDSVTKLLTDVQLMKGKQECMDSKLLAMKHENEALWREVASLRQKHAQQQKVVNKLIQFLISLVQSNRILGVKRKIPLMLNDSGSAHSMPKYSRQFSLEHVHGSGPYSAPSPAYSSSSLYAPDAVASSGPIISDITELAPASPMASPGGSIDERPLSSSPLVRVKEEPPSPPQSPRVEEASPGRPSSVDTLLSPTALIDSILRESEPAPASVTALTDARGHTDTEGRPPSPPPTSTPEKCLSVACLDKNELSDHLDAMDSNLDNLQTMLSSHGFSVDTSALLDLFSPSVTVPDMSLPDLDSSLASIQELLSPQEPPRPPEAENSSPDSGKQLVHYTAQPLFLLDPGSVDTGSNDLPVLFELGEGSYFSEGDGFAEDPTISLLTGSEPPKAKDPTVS
# Summary of the method: as §1
# [13] = target: T8, SPIC (Homo sapiens, UniProt Q8N5J4 1-248); conditions: protein: recombinant; tags: N-terminal GST; dsDNA, one strand shown
# T8 sequence: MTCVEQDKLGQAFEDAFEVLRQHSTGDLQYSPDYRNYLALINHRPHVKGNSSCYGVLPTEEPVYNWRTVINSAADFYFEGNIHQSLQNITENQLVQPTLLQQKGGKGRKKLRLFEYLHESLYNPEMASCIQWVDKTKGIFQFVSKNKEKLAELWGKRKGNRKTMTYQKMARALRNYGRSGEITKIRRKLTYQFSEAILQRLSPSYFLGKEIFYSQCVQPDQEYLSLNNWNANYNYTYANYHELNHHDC
# Summary of the method: as §1
# [14] = target: ELF4 (Homo sapiens, UniProt Q99607 1-663); conditions: protein: recombinant; tags: N-terminal GST; dsDNA, one strand shown
# Sequence of ELF4 (Q99607 whole entry): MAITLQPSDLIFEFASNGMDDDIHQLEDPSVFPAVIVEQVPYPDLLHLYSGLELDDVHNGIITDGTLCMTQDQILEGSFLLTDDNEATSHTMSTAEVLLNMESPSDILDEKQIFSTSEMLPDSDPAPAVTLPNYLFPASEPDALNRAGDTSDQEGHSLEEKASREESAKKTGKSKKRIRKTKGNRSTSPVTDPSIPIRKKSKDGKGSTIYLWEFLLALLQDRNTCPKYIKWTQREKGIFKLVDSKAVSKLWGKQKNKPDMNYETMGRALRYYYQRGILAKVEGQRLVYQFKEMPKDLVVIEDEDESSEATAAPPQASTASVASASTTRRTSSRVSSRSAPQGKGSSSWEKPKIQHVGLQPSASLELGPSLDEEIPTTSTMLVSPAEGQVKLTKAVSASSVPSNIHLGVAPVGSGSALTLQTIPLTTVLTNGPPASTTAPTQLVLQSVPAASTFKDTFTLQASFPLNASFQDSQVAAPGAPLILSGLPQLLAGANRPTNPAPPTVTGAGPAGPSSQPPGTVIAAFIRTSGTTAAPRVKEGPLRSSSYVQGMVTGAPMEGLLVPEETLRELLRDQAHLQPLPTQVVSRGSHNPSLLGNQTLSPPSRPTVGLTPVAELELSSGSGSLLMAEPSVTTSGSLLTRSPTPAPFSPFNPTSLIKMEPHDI
# Summary of the method: as §1
# [15] = target: T9, ELK4 (Homo sapiens, UniProt P28324-2 1-405); conditions: protein: recombinant; tags: N-terminal GST; dsDNA, one strand shown
# T9 sequence: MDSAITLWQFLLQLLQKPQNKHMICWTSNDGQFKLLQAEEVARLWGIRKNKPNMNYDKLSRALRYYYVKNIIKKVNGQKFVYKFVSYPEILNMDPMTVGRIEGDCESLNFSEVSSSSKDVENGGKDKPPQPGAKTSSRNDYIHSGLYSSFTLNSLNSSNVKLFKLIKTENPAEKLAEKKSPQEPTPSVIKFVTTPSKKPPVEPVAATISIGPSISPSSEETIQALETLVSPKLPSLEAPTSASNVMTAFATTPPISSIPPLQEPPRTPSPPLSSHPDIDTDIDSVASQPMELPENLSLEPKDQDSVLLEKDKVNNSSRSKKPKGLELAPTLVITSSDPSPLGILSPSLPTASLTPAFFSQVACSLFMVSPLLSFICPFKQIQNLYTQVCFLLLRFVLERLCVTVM
# Summary of the method: as §1
# [16] = target: T10, ETV2 (Homo sapiens, UniProt O00321 1-342); conditions: protein: recombinant; tags: N-terminal GST; dsDNA, one strand shown
# T10 sequence: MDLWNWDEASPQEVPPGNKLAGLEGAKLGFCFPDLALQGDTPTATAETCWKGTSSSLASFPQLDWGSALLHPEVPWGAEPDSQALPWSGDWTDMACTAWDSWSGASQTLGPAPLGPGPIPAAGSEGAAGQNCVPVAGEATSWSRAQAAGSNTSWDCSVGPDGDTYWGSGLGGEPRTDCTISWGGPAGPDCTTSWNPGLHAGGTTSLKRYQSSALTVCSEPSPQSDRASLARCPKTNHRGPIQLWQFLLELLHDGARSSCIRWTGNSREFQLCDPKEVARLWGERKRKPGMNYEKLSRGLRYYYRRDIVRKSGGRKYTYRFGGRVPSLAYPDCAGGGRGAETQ
# Summary of the method: as §1
# [17] = target: T11, ELF3 (Homo sapiens, UniProt P78545 1-371); conditions: protein: recombinant; tags: N-terminal GST; dsDNA, one strand shown
# T11 sequence: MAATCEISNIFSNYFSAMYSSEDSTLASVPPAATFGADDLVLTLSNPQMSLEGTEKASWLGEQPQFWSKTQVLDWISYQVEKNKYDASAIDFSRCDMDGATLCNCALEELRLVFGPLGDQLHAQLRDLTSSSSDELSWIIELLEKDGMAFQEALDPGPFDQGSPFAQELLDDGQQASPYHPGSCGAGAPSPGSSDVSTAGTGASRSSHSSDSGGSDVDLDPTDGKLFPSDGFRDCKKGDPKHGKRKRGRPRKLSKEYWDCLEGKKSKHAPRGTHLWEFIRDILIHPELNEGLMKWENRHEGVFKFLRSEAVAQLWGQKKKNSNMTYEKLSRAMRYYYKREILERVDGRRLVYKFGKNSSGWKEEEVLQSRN
# Summary of the method: as §1
# [18] = target: CRX (Homo sapiens, UniProt O43186 1-299); conditions: protein: recombinant; tags: N-terminal GST; dsDNA, one strand shown
# Sequence of CRX (O43186 whole entry): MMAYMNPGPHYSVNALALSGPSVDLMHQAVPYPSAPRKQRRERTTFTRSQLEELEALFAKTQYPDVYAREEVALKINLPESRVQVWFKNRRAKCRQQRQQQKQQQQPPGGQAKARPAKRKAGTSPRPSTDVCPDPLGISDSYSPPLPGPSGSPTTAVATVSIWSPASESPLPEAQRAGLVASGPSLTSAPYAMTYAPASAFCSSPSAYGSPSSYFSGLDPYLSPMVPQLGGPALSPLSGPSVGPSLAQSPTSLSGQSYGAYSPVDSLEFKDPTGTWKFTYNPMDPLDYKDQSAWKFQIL
# Summary of the method: as §1
# [19] = target: ETV1 (Homo sapiens, UniProt P50549 1-477); conditions: protein: recombinant; tags: N-terminal GST; dsDNA, one strand shown
# Sequence of ETV1 (P50549 whole entry): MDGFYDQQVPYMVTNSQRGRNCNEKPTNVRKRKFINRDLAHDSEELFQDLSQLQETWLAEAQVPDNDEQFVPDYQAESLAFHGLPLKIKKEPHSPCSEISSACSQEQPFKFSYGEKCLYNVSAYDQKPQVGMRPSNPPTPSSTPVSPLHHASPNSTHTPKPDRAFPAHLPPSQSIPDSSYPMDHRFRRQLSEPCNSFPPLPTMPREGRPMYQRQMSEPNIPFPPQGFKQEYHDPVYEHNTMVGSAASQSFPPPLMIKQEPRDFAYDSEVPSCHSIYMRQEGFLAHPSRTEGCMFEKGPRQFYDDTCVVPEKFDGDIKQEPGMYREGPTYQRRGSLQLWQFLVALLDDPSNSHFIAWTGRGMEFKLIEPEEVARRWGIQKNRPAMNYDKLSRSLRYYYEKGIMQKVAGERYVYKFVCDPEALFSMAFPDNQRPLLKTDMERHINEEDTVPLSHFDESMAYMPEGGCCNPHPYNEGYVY
# Summary of the method: as §1
sequence,measurement,setting,value
GCGCTT,binding signal,[1],"1.31 fold enrichment (6-mer frequency, TF over GST control)"
same,binding signal,[2],"1.36 fold enrichment (6-mer frequency, TF over GST control)"
same,binding signal,[3],"1.32 fold enrichment (6-mer frequency, TF over GST control)"
same,binding signal,[4],"1.24 fold enrichment (6-mer frequency, TF over GST control)"
same,binding signal,[5],"1.31 fold enrichment (6-mer frequency, TF over GST control)"
same,binding signal,[6],"1.31 fold enrichment (6-mer frequency, TF over GST control)"
same,binding signal,[7],"1.2 fold enrichment (6-mer frequency, TF over GST control)"
same,binding signal,[8],"1.45 fold enrichment (6-mer frequency, TF over GST control)"
same,binding signal,[9],"1.31 fold enrichment (6-mer frequency, TF over GST control)"
same,binding signal,[10],"1.37 fold enrichment (6-mer frequency, TF over GST control)"
same,binding signal,[11],"1.29 fold enrichment (6-mer frequency, TF over GST control)"
same,binding signal,[12],"1.16 fold enrichment (6-mer frequency, TF over GST control)"
same,binding signal,[13],"1.26 fold enrichment (6-mer frequency, TF over GST control)"
same,binding signal,[14],"1.24 fold enrichment (6-mer frequency, TF over GST control)"
same,binding signal,[15],"1.36 fold enrichment (6-mer frequency, TF over GST control)"
same,binding signal,[16],"1.12 fold enrichment (6-mer frequency, TF over GST control)"
same,binding signal,[17],"1.04 fold enrichment (6-mer frequency, TF over GST control)"
same,binding signal,[18],"1.39 fold enrichment (6-mer frequency, TF over GST control)"
same,binding signal,[19],"1.3 fold enrichment (6-mer frequency, TF over GST control)"
